This note sets out measurements from ChEMBL document CHEMBL1961873, “Compounds: GSK PKIS; Assays: Nanosyn kinase panel” (2012).

In general, inhibition refers to the change of the read-out against control, counted positive when it falls.

The structures appear in SMILES notation.

Experiment [1] concerns the target 5'-AMP-activated protein kinase catalytic subunit alpha-2 (Homo sapiens) (UniProt P54646). The settings on record: at 1 µM.
The target of experiment [2] is T1, NUAK family SNF1-like kinase 1 (Homo sapiens) (UniProt O60285).
T1 sequence (whole entry): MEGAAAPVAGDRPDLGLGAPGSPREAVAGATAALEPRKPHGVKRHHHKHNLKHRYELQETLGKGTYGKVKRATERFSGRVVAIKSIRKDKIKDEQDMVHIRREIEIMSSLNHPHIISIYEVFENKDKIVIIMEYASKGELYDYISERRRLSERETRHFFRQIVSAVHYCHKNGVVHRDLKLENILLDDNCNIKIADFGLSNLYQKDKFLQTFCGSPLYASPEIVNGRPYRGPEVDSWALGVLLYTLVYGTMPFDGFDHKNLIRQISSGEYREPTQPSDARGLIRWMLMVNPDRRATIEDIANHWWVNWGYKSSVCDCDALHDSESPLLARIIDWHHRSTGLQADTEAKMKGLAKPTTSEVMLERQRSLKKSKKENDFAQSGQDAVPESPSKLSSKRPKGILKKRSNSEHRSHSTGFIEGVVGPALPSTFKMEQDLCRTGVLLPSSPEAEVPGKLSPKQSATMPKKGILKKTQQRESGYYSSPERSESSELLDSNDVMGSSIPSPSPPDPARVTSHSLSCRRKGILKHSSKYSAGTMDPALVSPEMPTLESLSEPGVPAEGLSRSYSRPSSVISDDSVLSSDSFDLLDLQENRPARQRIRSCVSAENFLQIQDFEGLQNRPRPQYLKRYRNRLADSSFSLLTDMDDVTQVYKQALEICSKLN
Particulars: at 0.1 µM.

The target in experiment [3] is T1, NUAK family SNF1-like kinase 1 (Homo sapiens). Particulars: at 1 µM.
Experiment [4] concerns the target T2, Serine/threonine-protein kinase BRSK1 (Homo sapiens) (UniProt Q8TDC3).
T2 sequence (whole entry): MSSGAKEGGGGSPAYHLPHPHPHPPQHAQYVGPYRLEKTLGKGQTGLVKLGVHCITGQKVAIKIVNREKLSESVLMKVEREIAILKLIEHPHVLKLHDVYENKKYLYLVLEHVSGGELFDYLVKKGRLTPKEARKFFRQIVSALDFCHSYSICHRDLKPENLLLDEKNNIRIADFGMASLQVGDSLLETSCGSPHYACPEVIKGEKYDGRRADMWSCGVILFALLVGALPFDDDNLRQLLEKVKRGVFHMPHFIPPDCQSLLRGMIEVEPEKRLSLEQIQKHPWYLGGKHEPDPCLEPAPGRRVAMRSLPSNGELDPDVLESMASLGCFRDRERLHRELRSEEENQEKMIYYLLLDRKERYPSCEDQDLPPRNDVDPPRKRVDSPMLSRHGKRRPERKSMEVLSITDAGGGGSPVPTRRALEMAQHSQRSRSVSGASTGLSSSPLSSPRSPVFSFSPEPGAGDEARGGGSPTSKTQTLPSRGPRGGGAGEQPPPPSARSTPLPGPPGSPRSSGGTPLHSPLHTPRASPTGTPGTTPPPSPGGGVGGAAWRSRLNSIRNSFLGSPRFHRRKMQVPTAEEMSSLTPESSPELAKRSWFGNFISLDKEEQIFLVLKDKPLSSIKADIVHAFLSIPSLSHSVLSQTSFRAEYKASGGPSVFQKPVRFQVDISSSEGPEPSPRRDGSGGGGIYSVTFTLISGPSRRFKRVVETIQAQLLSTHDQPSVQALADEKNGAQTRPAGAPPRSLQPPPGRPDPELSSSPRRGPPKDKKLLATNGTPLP
The settings on record: at 0.1 µM.

The target in experiment [5] is T2, Serine/threonine-protein kinase BRSK1 (Homo sapiens). Particulars: at 1 µM.
Experiment [6] has as its target T3, Serine/threonine-protein kinase BRSK2 (Homo sapiens) (UniProt Q8IWQ3).
T3 sequence (whole entry): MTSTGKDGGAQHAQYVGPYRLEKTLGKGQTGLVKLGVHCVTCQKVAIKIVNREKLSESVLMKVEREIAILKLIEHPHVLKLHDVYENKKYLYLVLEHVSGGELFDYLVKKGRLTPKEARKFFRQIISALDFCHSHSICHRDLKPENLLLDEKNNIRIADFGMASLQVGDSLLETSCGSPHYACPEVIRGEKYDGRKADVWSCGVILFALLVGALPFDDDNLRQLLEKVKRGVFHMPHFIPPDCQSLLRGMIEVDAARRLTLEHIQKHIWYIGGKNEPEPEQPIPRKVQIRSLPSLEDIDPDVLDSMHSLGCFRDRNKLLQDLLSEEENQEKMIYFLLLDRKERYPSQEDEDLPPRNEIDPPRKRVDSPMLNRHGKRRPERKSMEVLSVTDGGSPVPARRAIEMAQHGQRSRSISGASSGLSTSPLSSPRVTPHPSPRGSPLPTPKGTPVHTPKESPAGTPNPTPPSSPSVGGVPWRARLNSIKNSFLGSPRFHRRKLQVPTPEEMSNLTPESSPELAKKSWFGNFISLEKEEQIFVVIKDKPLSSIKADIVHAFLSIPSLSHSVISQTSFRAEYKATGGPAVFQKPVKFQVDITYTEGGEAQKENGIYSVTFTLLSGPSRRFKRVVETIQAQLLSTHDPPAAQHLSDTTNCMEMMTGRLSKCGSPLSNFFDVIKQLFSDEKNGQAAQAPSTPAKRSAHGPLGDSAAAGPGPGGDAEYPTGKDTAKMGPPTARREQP
The settings on record: at 0.1 µM.

Experiment [7] has as its target T3, Serine/threonine-protein kinase BRSK2 (Homo sapiens). Particulars: at 1 µM.
Experiment [8] addresses Calcium/calmodulin-dependent protein kinase type 1D (Homo sapiens) (UniProt Q8IU85). Particulars: at 0.1 µM.
Experiment [9] has the same target. Particulars: at 1 µM.
For experiment [10], the target named is Calcium/calmodulin-dependent protein kinase type II subunit alpha (Homo sapiens) (UniProt Q9UQM7). The settings on record: at 0.1 µM.
Calcium/calmodulin-dependent protein kinase type II subunit alpha (Homo sapiens), sequence (Q9UQM7 whole entry): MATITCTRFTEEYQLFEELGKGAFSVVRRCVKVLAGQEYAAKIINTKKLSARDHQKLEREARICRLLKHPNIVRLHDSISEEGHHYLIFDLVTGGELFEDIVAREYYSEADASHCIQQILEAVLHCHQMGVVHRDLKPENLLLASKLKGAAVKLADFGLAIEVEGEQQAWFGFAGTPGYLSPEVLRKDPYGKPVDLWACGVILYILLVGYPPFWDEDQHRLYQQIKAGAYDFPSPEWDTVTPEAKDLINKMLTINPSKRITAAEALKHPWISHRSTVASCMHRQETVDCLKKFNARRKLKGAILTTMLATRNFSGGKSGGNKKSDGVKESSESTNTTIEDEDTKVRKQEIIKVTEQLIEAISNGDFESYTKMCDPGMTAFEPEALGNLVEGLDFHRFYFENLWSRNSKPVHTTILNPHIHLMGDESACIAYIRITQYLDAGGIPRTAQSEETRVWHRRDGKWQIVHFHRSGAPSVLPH
Experiment [11] shares this target. Particulars: at 1 µM.
Experiment [12] concerns the target Calcium/calmodulin-dependent protein kinase type II subunit delta (Homo sapiens) (UniProt Q13557). The settings on record: at 0.1 µM.
Experiment [13] has the same target. Particulars: at 1 µM.
The target of experiment [14] is T4, Calcium/calmodulin-dependent protein kinase type IV (Homo sapiens) (UniProt Q16566).
T4 sequence (whole entry): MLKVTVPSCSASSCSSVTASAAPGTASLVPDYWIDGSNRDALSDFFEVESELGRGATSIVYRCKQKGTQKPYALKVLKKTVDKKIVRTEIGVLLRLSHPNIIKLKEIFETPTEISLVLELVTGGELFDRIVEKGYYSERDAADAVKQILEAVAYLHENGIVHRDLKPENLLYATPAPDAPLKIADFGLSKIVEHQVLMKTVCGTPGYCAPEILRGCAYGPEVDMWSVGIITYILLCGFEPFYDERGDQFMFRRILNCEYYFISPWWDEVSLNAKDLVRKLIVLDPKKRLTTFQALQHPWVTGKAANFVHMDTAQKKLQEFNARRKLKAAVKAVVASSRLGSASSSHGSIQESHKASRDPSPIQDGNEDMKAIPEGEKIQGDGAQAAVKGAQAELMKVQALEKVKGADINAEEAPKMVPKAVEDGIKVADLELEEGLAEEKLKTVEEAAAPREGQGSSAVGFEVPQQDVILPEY
The settings on record: at 0.1 µM.

In experiment [15] the target is T4, Calcium/calmodulin-dependent protein kinase type IV (Homo sapiens). Particulars: at 1 µM.
The target in experiment [16] is T5, Serine/threonine-protein kinase Chk1 (Homo sapiens) (UniProt O14757).
T5 sequence (whole entry): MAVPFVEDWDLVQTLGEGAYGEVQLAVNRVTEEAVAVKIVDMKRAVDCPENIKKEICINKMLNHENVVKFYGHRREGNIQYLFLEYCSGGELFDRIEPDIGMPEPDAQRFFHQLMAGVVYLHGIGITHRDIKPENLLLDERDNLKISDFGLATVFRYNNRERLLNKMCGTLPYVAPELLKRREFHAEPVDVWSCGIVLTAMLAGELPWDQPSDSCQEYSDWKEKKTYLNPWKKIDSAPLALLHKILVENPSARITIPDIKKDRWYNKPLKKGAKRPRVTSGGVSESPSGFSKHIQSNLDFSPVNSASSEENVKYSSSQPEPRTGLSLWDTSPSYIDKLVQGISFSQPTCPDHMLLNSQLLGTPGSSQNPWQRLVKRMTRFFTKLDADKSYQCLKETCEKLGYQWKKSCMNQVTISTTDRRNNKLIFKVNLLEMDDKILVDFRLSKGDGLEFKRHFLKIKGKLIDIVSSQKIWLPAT
The settings on record: at 0.1 µM.

For experiment [17], the target named is T5, Serine/threonine-protein kinase Chk1 (Homo sapiens). The settings on record: at 1 µM.
Experiment [18] has as its target Serine/threonine-protein kinase Chk2 (Homo sapiens) (UniProt O96017). The settings on record: at 0.1 µM.
The target is the same in experiment [19]. The settings on record: at 1 µM.
Experiment [20] concerns the target Death-associated protein kinase 1 (Homo sapiens) (UniProt P53355). The settings on record: at 0.1 µM.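 Also: reported figure is the mean inhibition of DAPK1.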

Serine/threonine-protein kinase Chk2 (Homo sapiens), sequence (O96017 whole entry): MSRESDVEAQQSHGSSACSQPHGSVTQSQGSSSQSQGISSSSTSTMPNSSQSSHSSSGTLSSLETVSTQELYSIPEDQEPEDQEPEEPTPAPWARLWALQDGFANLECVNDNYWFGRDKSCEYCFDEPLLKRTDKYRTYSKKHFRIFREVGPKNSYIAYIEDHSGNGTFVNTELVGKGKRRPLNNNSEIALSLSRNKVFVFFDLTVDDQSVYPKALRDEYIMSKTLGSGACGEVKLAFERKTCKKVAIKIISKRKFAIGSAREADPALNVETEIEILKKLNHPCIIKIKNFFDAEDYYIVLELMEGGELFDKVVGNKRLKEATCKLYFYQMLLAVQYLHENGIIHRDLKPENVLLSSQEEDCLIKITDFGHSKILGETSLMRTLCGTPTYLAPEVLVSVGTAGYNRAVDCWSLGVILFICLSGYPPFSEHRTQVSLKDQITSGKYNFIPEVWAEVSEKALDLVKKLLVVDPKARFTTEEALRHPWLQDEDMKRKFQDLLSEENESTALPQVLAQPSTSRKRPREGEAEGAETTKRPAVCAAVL
5'-AMP-activated protein kinase catalytic subunit alpha-2 (Homo sapiens), sequence (P54646 whole entry, looked up): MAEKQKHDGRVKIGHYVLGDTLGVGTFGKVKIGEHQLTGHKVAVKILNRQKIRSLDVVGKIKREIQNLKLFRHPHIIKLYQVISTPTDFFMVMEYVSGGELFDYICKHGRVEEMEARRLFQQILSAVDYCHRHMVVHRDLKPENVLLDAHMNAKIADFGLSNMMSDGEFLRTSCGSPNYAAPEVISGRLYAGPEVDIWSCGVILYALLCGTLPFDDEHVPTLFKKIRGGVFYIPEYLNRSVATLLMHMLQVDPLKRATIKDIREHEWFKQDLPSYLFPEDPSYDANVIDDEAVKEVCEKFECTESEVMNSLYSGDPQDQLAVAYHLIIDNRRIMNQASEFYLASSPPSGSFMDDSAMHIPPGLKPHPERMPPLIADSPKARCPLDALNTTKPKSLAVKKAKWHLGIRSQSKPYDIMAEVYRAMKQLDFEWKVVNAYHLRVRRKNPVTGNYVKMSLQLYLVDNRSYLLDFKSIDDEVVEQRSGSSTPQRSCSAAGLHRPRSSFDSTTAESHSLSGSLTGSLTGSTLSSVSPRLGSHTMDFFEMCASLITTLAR
Calcium/calmodulin-dependent protein kinase type 1D (Homo sapiens), sequence (Q8IU85 whole entry, looked up): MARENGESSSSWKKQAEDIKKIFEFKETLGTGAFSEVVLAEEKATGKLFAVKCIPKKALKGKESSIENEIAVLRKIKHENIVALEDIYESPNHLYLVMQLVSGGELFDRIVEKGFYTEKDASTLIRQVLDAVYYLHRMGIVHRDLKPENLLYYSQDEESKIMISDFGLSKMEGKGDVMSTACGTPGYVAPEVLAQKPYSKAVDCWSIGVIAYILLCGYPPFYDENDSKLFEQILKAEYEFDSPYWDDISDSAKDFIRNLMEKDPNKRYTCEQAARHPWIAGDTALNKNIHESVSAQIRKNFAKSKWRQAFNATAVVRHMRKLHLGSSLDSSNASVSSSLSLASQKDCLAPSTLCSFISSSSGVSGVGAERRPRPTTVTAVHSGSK
Calcium/calmodulin-dependent protein kinase type II subunit delta (Homo sapiens), sequence (Q13557 whole entry): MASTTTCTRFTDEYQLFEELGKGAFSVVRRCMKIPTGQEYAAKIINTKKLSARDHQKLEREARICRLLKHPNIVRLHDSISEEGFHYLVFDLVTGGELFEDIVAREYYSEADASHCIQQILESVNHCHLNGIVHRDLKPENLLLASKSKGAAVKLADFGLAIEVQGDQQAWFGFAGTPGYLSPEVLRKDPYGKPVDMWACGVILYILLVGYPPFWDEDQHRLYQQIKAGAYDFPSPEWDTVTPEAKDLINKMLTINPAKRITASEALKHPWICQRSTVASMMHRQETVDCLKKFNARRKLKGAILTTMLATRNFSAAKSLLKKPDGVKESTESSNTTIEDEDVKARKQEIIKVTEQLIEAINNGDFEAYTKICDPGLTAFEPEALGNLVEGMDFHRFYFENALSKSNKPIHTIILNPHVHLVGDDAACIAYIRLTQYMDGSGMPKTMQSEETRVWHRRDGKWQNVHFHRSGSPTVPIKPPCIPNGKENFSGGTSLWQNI
Death-associated protein kinase 1 (Homo sapiens), sequence (P53355 whole entry, looked up): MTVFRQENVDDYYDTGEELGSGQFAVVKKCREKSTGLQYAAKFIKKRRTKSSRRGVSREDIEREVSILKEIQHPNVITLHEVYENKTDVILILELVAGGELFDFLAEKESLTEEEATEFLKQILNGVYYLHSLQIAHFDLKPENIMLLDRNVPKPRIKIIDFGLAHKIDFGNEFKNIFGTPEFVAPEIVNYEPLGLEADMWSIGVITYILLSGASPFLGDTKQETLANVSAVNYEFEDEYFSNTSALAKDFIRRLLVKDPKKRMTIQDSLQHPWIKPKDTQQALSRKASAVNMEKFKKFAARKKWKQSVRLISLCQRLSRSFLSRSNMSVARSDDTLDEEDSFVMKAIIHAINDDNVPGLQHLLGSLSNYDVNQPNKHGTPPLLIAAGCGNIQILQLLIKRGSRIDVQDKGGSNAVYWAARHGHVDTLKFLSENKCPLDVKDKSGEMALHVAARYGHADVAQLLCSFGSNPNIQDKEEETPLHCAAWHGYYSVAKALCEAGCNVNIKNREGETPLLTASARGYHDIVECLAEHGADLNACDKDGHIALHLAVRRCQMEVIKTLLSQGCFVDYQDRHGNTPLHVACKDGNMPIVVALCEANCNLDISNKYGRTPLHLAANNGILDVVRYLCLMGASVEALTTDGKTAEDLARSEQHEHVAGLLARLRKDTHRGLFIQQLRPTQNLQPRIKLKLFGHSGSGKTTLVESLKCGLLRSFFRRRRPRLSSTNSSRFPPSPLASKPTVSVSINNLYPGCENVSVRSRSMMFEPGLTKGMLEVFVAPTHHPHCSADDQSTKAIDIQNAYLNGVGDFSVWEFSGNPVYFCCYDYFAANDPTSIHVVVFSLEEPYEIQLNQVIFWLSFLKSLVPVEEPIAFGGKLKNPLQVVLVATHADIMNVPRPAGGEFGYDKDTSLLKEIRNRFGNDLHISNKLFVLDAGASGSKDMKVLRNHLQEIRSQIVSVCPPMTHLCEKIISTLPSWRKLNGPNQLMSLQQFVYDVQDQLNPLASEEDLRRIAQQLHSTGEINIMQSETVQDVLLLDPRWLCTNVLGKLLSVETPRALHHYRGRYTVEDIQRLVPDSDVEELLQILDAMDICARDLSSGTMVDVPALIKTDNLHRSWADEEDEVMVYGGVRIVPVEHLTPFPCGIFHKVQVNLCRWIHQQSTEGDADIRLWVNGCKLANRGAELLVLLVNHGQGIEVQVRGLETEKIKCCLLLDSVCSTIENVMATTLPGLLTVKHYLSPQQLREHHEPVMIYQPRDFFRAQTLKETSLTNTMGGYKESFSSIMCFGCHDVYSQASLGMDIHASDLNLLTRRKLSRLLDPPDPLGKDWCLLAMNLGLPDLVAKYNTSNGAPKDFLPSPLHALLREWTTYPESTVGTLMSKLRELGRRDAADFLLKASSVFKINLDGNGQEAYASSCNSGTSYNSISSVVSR

Turning to `Fc1ccc(-c2ncn(C3CCNCC3)c2-c2ccnc(Oc3ccc4c(c3)OCO4)n2)cc1`, the inhibition came to 4.45% in [1]; 1.79% in experiment [2]; 3.25% in [3]; 0.76% in experiment [4]; 6.01% in experiment [5]; 3.69% in [6]. In addition, the inhibition in [7] is 5.73%; in experiment [8], -0.69%; in experiment [9], 0.53%; in [10] it was 6.35%; in experiment [11] it was 12.6%; in [12] it was 2.69%. Moreover, the inhibition is 3.08% in experiment [13]; 0.19% in [14]; 0.41% in [15]; -3.37% in experiment [16]; -1.58% in experiment [17]; -2.12% in experiment [18]. Besides, the values for the inhibition in experiment [19] and in experiment [20] were -3.43% and -1.22%, respectively.
Consider `O=C(Nc1ccc(Oc2ccc3[nH]c(NC(=O)c4ccccc4)nc3c2)cc1)Nc1cc(C(F)(F)F)ccc1F`, for which the inhibition is 4.55% in [1]; 1.15% in experiment [2]; 3.05% in experiment [3]; 0.18% in experiment [4]; 0.16% in experiment [5]; 1.2% in experiment [6]. For the same molecule, the inhibition in experiment [7] was 2.83%; in experiment [8] it was -0.03%; in [9], 1.95%; in experiment [10] it was 2.8%; in experiment [11] it was 2.85%; in experiment [12], 2.01%. The inhibition in [13] was 4.57%; in experiment [14], -0.56%; in experiment [15] it was -0.86%; in [16], 4.82%; in experiment [17], 5.63%; in [18], 1.47%. For the same molecule, the inhibition in [19] was 3.89%; in experiment [20] it was 4.99%.
For the molecule `c1ccc(Oc2ccc(Nc3ncc(-c4ccccc4)o3)cc2)cc1`, the inhibition in experiment [1] is 2.49%; in [2], -0.75%; in experiment [3], 5.38%; in experiment [4], -0.66%; in experiment [5] it was 0.76%; in experiment [6] it was 0%. The inhibition is 1.39% in [7]; 0.01% in [8]; 0.14% in experiment [9]; -0.24% in [10]; 0.18% in [11]; 0.76% in experiment [12]. The inhibition is 0.58% in experiment [13]; 0.49% in experiment [14]; 1.32% in experiment [15]; 0.67% in experiment [16]; 1.6% in experiment [17]; 0.58% in [18]. The inhibition in experiment [19] stood at 1.05%; in experiment [20] it was 0.04%.
With `COc1cc(Nc2ncc3c(C)nc(-c4cccc(Oc5ccccc5)c4)n3n2)cc(OC)c1OC`, the inhibition in [1] stood at 7.86%; in experiment [2] it was 4.33%; in experiment [3], 26.4%; in experiment [4], 1.68%; in experiment [5], 2.44%; in experiment [6], 0.74%. Besides, the inhibition in [7] amounted to 3.26%; in experiment [8], 1.34%; in experiment [9] it was 3.48%; in experiment [10] it was 3.17%; in experiment [11] it was 4.08%; in experiment [12], 3.36%. For the same molecule, the inhibition in [13] is 3.83%; in [14], 1.65%; in [15], 4.26%; in experiment [16] it was 3.9%; in experiment [17], 10.2%; in [18], 7.97%. Further, the inhibition in experiment [19] amounted to 11.6%; in [20], 8.86%.
Turning to `c1ccc(-c2n[nH]cc2-c2ccnc(-c3ccc(OCCN4CCOCC4)cc3)c2)nc1`, the inhibition in experiment [1] worked out at 4.37%; in [2] it was 5.95%; in [3] it was 7.16%; in experiment [4] it was 8.84%; in experiment [5], 6.57%; in [6] it was 6.13%. The inhibition was 4.06% in experiment [7]; 2.06% in experiment [8]; 3.63% in [9]; -0.64% in experiment [10]; 0.85% in experiment [11]; -1.29% in [12]. The inhibition was -0.13% in [13]; -0.9% in experiment [14]; 0.4% in [15]; 1.01% in experiment [16]; -1.98% in experiment [17]; 3.21% in [18]. Besides, the inhibition in experiment [19] was found to be 2.24%; in [20], 1%.
